Measured values from PubChem BioAssay (NCI).
About 79,000 compounds went through this panel and 15% of them were active in at least one assay; those are over-represented in the sample as a whole. Active and inactive are the calls of the source. Cut-off read from the data, not from the text of the source: active = growth inhibition above about 70%; inactive = the rest.

Experiment: NCI Yeast Anticancer Drug Screen. Data for the mec2-1 strain (AID 157)
Details: S. cerevisiae mec2-1 strain, at 50.0 µM, hits give high values
In short: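 Test agents were screened against the mec2-1 yeast strain, with defined DNA repair or cell cycle alteration. Growth was scored as inhibition against vehicle-only controls.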

Compound	growth inhibition
O=[N+]([O-])c1ccc(N2N=NC(CN3CCOCC3)C2N2CCOCC2)cc1 (stereo not drawn)	47.3% (inactive)
FC(F)(F)c1ccccc1NC(=S)SCc1ccco1	76.3% (active)
O=C(c1ccc(Cl)cc1)C1N=NCC1c1ccccc1 (stereo not drawn)	22.8% (inactive)
COc1cc(C2c3cc4c(cc3[C@@H](OCCN)[C@H]3COC(=O)C23)OCO4)cc(OC)c1O (stereo partly drawn)	77.2% (active)
CC(C)(C)c1cc2c(c(C(C)(C)C)c1O)CC(=O)O2	45.5% (inactive)
CCCCCCCCCCCCCCCCCCSSCCCCCCCCCCCCCCCCCC	14.9% (inactive)
c1ccc2c(c1)OCC(CNCCNCC1COc3ccccc3O1)O2 (stereo not drawn)	57.9% (inactive)
CC(=O)C(C(C)=O)C1C=CC=CC=C1	92.5% (active)
c1ccc2c(c1)ccc1c[n+]3c4ccccc4ccc3n12	85.5% (active)
CC(=O)C(=C(I)I)c1ccccc1	55% (inactive)
O=C1c2ccccc2CN1Cc1ccc(Cl)c(Cl)c1	42.2% (inactive)
CC1CC(N)=NC1C(=O)NCCC#N (stereo not drawn)	3.25% (inactive)
CC(=O)CC(C)=NCCN=C(C)CC(C)=O.[Pd]	67.2% (inactive)
CCOc1ccccc1NC1=C(Cl)C(=O)c2ccccc2C1=O	97.9% (active)
CCN1C2=NCCN2S(=O)(=O)c2ccccc21	-4.45% (inactive)
O=C(Cc1nc2ccccc2s1)C(=O)Nc1ccc(Cl)cc1	23.1% (inactive)
O=C(CCn1[nH]c(=O)c(Cl)c(Cl)c1=O)NNc1ccc([N+](=O)[O-])cc1[N+](=O)[O-]	-4.7% (inactive)
COc1cccc(C2c3cc4c(cc3OC(NNc3ccccc3)C2C)OCO4)c1OC (stereo not drawn)	44.7% (inactive)
COc1ccc(-c2cc3ccccc3c(=O)n2Cc2ccccc2)cc1	88.4% (active)
CN(C)CCCNCC(=O)Nc1ccc(S(=O)(=O)c2ccc(NC(=O)CNCCCN(C)C)cc2)cc1	58.7% (inactive)

Compound	growth inhibition
O=C1NN=C(c2ccc(Cl)cc2)CC1C1C(=O)N(c2ccccc2)N=C1c1ccccc1 (stereo not drawn)	98.9% (active)
Cc1ccc(S(=O)(=O)NCCSSCCNS(=O)(=O)c2ccc(C)cc2)cc1	96% (active)
O=C(CC(=O)c1ccccc1)CC(=O)c1ccccc1Br	93.5% (active)
Nc1ncc2ccccc2c1-c1ccc(NC(=O)CCCl)cc1	14.8% (inactive)
CC1=NC(=Cc2cccc(Cl)c2)C(=O)N1n1c(-c2ccccc2)nc2ccccc2c1=O	69.9% (inactive)
CCCOC(=O)CCCC(=O)N(CC)CC	-7.7% (inactive)
C=C1C(=O)[C@@]23CC[C@H]4[C@@](C)(CCC[C@@]4(C)C(=O)OC)[C@@H]2CC[C@]1(O)C3	94.4% (active)
CCCCN(CCCC)CCC(=O)c1ccc2c(ccc3ccccc32)c1	95.5% (active)
CC1CCC2(C)C(CC=C(C=O)C2(O)C=O)C12CO2 (stereo not drawn)	95.3% (active)
CN(C)CC1CC/C(=C\c2ccc(Cl)c(Cl)c2)C1=O (stereo not drawn)	93.6% (active)
CCS(=O)(=O)c1ccc(NC(=O)OC2CCCCCCC2)cc1	80.6% (active)
CC(=O)OC1CCCCCCCCCCC12OCCO2 (stereo not drawn)	63% (inactive)
CC(=O)OCc1cc2c(s1)C(=O)c1sccc1C2=O	81% (active)
O=C1C=CC(=O)c2nc3ccccc3nc21	83.2% (active)
Cc1ccccc1C1c2c(C)cccc2C(=O)CC1CC(=O)O (stereo not drawn)	81.5% (active)
CCOC(=O)c1c(N)sc2c1CCCCC2	45.4% (inactive)
CCCCC(O)CCCC	8.65% (inactive)
Nc1nn2c(C(Br)Br)cc(C(Br)Br)nc2c1[N+](=O)[O-]	99.5% (active)
COC(=O)c1n[nH]c(C(C)C)c1N=NN(C)C	99.1% (active)

Experiment: NCI Yeast Anticancer Drug Screen. Data for the sgs1 mgt1 strain (AID 161);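 note: 0% = growth of cultures given vehicle only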
Details: S. cerevisiae sgs1 mgt1 strain, at 5.0 µM (retest, dose inferred, filed as 0.5), hits give high values
In short: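 Inhibition of yeast growth, normalised to vehicle-treated controls, is reported for a strain bearing genetic alterations in DNA damage repair.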

Compound	growth inhibition
O=[N+]([O-])c1ccc(N2N=NC(CN3CCOCC3)C2N2CCOCC2)cc1 (stereo not drawn)	1% (inactive)
FC(F)(F)c1ccccc1NC(=S)SCc1ccco1	1% (inactive)
O=C(c1ccc(Cl)cc1)C1N=NCC1c1ccccc1 (stereo not drawn)	4% (inactive)
COc1cc(C2c3cc4c(cc3[C@@H](OCCN)[C@H]3COC(=O)C23)OCO4)cc(OC)c1O (stereo partly drawn)	29% (inactive)
CC(C)(C)c1cc2c(c(C(C)(C)C)c1O)CC(=O)O2	-37% (inactive)
CCCCCCCCCCCCCCCCCCSSCCCCCCCCCCCCCCCCCC	-3% (inactive)
c1ccc2c(c1)OCC(CNCCNCC1COc3ccccc3O1)O2 (stereo not drawn)	70% (active)
CC(=O)C(C(C)=O)C1C=CC=CC=C1	-59% (inactive)
c1ccc2c(c1)ccc1c[n+]3c4ccccc4ccc3n12	34% (inactive)
CC(=O)C(=C(I)I)c1ccccc1	-27% (inactive)
O=C1c2ccccc2CN1Cc1ccc(Cl)c(Cl)c1	-1% (inactive)
CC1CC(N)=NC1C(=O)NCCC#N (stereo not drawn)	38% (inactive)
CC(=O)CC(C)=NCCN=C(C)CC(C)=O.[Pd]	0% (inactive)
CCOc1ccccc1NC1=C(Cl)C(=O)c2ccccc2C1=O	100% (active)
CCN1C2=NCCN2S(=O)(=O)c2ccccc21	8% (inactive)
O=C(Cc1nc2ccccc2s1)C(=O)Nc1ccc(Cl)cc1	4% (inactive)
O=C(CCn1[nH]c(=O)c(Cl)c(Cl)c1=O)NNc1ccc([N+](=O)[O-])cc1[N+](=O)[O-]	1% (inactive)
COc1cccc(C2c3cc4c(cc3OC(NNc3ccccc3)C2C)OCO4)c1OC (stereo not drawn)	9% (inactive)
COc1ccc(-c2cc3ccccc3c(=O)n2Cc2ccccc2)cc1	13% (inactive)
CN(C)CCCNCC(=O)Nc1ccc(S(=O)(=O)c2ccc(NC(=O)CNCCCN(C)C)cc2)cc1	-11% (inactive)

Compound	growth inhibition
O=C1NN=C(c2ccc(Cl)cc2)CC1C1C(=O)N(c2ccccc2)N=C1c1ccccc1 (stereo not drawn)	95% (active)
Cc1ccc(S(=O)(=O)NCCSSCCNS(=O)(=O)c2ccc(C)cc2)cc1	-2% (inactive)
O=C(CC(=O)c1ccccc1)CC(=O)c1ccccc1Br	-17% (inactive)
Nc1ncc2ccccc2c1-c1ccc(NC(=O)CCCl)cc1	-2% (inactive)
CC1=NC(=Cc2cccc(Cl)c2)C(=O)N1n1c(-c2ccccc2)nc2ccccc2c1=O	11% (inactive)
CCCOC(=O)CCCC(=O)N(CC)CC	0% (inactive)
C=C1C(=O)[C@@]23CC[C@H]4[C@@](C)(CCC[C@@]4(C)C(=O)OC)[C@@H]2CC[C@]1(O)C3	83% (active)
CCCCN(CCCC)CCC(=O)c1ccc2c(ccc3ccccc32)c1	20% (inactive)
CC1CCC2(C)C(CC=C(C=O)C2(O)C=O)C12CO2 (stereo not drawn)	99% (active)
CN(C)CC1CC/C(=C\c2ccc(Cl)c(Cl)c2)C1=O (stereo not drawn)	25% (inactive)
CCS(=O)(=O)c1ccc(NC(=O)OC2CCCCCCC2)cc1	11% (inactive)
CC(=O)OC1CCCCCCCCCCC12OCCO2 (stereo not drawn)	20% (inactive)
CC(=O)OCc1cc2c(s1)C(=O)c1sccc1C2=O	12% (inactive)
O=C1C=CC(=O)c2nc3ccccc3nc21	1% (inactive)
Cc1ccccc1C1c2c(C)cccc2C(=O)CC1CC(=O)O (stereo not drawn)	-1% (inactive)
CCOC(=O)c1c(N)sc2c1CCCCC2	-63% (inactive)
CCCCC(O)CCCC	-5% (inactive)
Nc1nn2c(C(Br)Br)cc(C(Br)Br)nc2c1[N+](=O)[O-]	100% (active)
COC(=O)c1n[nH]c(C(C)C)c1N=NN(C)C	-27% (inactive)
